Test results as given in PubChem BioAssay (NCI).
The panel holds about 83,000 compounds, 20% with a hit somewhere; the sample as a whole holds those more often.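 Step 1: grow cells in 96-well plates. Step 2: add test compound at a single concentration. Step 3: incubate 48 h. Step 4: record percent growth.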 Active and inactive are the calls of the source. Rule for the calls: active = growth percent below 10; inactive = the rest.

Legend:
Test in all cases: NCI-60 one-dose screen, 48 h (100 = growth as untreated, 0 = no growth, -100 = all killed)
Settings in all cases: 10 µM unless noted
[1] = system: HCT-15 colon
[2] = system: HT29 colon
[3] = system: SNB-75 CNS
[4] = system: SNB-19 CNS
[5] = system: U251 CNS
[6] = system: PC-3 prostate
[7] = system: SK-MEL-5 melanoma
[8] = system: UACC-62 melanoma
[9] = system: LOX IMVI melanoma
[10] = system: SK-MEL-28 melanoma

Measured: growth

CN(c1ncccc1CNc1nc(Nc2ccc3c(c2)CC(=O)N3)ncc1C(F)(F)F)S(C)(=O)=O
active: [1] 2.3% | [2] -28.4% | [3] -43.3% | [4] 7.98% | [5] -0.121% | [6] 7.2% | [7] -38.3% | [8] -64.6% | [9] 2.21% | [10] -16.1%

Cc1nc2cc(-c3nn(C(C)C)c4ncnc(N)c34)ccc2o1
active: [1] 1.74% | [2] -8.06% | [3] -70.1% | [4] -4.62% | [5] -15.3% | [6] 3% | [7] -49.2% | [8] -53% | [9] -21.1% | [10] -34.3%

COC(=O)CNC(=O)[C@@H](OC)[C@@H]1Cc2cc3cc(OC4CC(OC5CC(O)C(O)C(C)O5)C(O)C(C)O4)c(C)c(O)c3c(O)c2C(=O)[C@H]1OC1CC(OC2CC(OC3CC(C)(O)C(O)C(C)O3)C(O)C(C)O2)C(O)C(C)O1 (stereo not given in full)
inactive: [1] 31.5% | [6] 12.9%
active: [2] 3.78% | [3] -51.7% | [4] 9.4% | [5] 9.93% | [7] -44.6% | [8] -65.2% | [9] -15.5% | [10] -17.2%

Cc1ccccc1N1C(c2ccccc2)=NNC12C=CC(=O)C=C2Cl (stereo not given)
inactive: [1] 108% | [2] 96.2% | [3] 96.3% | [4] 106% | [5] 94.2% | [6] 96.2% | [7] 115% | [8] 98.1% | [9] 98.7% | [10] 101%

O=c1[nH]ccc2c(S(=O)(=O)N3CCCNCC3)cccc12
inactive: [1] 93.3% | [2] 82.2% | [3] 54.6% | [4] 97.4% | [5] 101% | [6] 86.9% | [7] 109% | [8] 70.1% | [9] 90.6% | [10] 67%

CNC(=O)c1cccc2cc(Oc3ccnc4cc(OCC5(N)CC5)c(OC)cc34)ccc12
inactive: [1] 57.8% | [2] 34.6% | [3] 26.7% | [4] 67.6% | [5] 66.4% | [6] 66.9% | [7] 76.5% | [8] 82.2% | [9] 46.3% | [10] 87%

CCc1nc2cc(/C=C/C(=O)NO)ccc2c(=O)n1CCc1ccc(F)cc1
inactive: [1] 24.7% | [3] 30.6% | [4] 23.6% | [6] 13.2% | [10] 22.8%
active: [2] 8.3% | [5] -20.8% | [7] -37.8% | [8] -28.8% | [9] -73.2%

C1=C\COCc2cc(ccc2OCCN2CCCC2)Nc2nccc(n2)-c2cccc(c2)COC/1
active: [1] 1.31% | [2] -30.8% | [3] -95.8% | [4] 1.55% | [5] -22.6% | [6] 0.91% | [7] -96.5% | [8] -68.7% | [9] -70.2% | [10] -41.8%

CCN1CCN(c2cc(C)nc(N(CCCNc3ccnc4cc(Cl)ccc34)Cc3cccs3)n2)CC1
inactive: [4] 12.5% | [6] 32.8%
active: [1] 3.14% | [2] 1.82% | [3] -5.92% | [5] 0.735% | [7] -97.4% | [8] -19.8% | [9] -73.5% | [10] -65.9%

COc1ccc2c(OCc3nnc4ccc(-c5ccccc5)nn34)ccnc2c1
inactive: [1] 96.9% [2.5 µM] | [2] 94.1% [2.5 µM] | [3] 93.5% [2.5 µM] | [4] 106% [2.5 µM] | [5] 110% [2.5 µM] | [6] 96.9% [2.5 µM] | [7] 91.9% [2.5 µM] | [8] 108% [2.5 µM] | [10] 111% [2.5 µM]
active: [9] 2.5% [2.5 µM]

COc1ccc(C(=O)N2c3ccccc3Sc3ccccc32)c(F)c1
active: [2] 5.07% | [3] -11.3%
inactive: [1] 27.3% | [4] 35.8% | [5] 33.6% | [6] 29.8% | [7] 15.7% | [8] 22.6% | [9] 40.3% | [10] 58.9%

Cn1cc(-c2[nH]c3cc(NC(=O)[C@H](N)C4CCCCC4)cc4c3c2C=NNC4=O)cn1
inactive: [1] 20.1% | [8] 26.1%
active: [2] -11.1% | [3] -70.2% | [4] -24.4% | [5] -83.3% | [6] 7.2% | [7] -36.6% | [9] -73.4% | [10] -70%

COc1ccc(CCCc2c3[n+](cc4c(OC)c(OC)ccc24)CCc2cc4c(cc2-3)OCO4)cc1
inactive: [1] 102% | [2] 47.2% | [3] 88.3% | [4] 60.4% | [5] 40.8% | [6] 58.2% | [7] 39% | [8] 49.7% | [9] 57.8% | [10] 63.1%

Nc1cc(C(F)(F)F)c(-c2cc(N3CCOCC3)nc(N3CCOCC3)n2)cn1
active: [1] -10% | [2] -29.2% | [3] -69% | [4] 0.838% | [5] -2.08% | [6] -10.4% | [7] -75.5% | [8] -72.7% | [9] -44.6% | [10] -47.5%

CC(=O)C(C(C)=O)C(c1ccccc1)C(C(C)=O)C(C)=O
inactive: [1] 100% | [2] 98.5% | [3] 95.1% | [4] 102% | [5] 93.5% | [6] 89.8% | [7] 97.2% | [8] 98.2% | [9] 94.4% | [10] 103%

COc1ccc2c(CCCCC(c3ccccc3)c3ccccc3)c3[n+](cc2c1OC)CCc1cc2c(cc1-3)OCO2
active: [1] -47% | [2] -73.7% | [3] -74% | [4] -65.2% | [5] -93.2% | [6] -75% | [7] -99.5% | [8] -63.6% | [9] -100% | [10] -82.1%

CCOC(=O)C1=C(C)N=C2Sc3cc(OC(F)(F)F)ccc3N2[C@H]1c1ccccn1
inactive: [1] 13.7% | [2] 39.2% | [3] 63.4% | [4] 37.9% | [5] 23.1% | [6] 50.9% | [7] 38.5% | [8] 28.3% | [9] 32.9% | [10] 42.4%

CN1C/C=C\CCOc2cccc(c2)-c2ccnc(n2)Nc2cccc(c2)C1
active: [1] -16.9% | [2] -16.8% | [3] -98.6% | [4] 0.69% | [5] -52.9% | [6] -41.9% | [7] -95.1% | [8] -62.7% | [9] -79.4% | [10] -76%

CCN(CCO)CCCOc1ccc2c(Nc3cc(CC(=O)Nc4cccc(F)c4)[nH]n3)ncnc2c1
active: [2] -1.18% | [8] -4.86% | [10] -6.81%
inactive: [1] 52.5% | [3] 76.3% | [4] 39.1% | [5] 39.8% | [6] 62.6% | [7] 63.3% | [9] 17.8%

COc1cc2c(cc1OCCCCCCN1CCN(c3ncnc4ccccc34)CC1)N=CC1CCCN1C2=O (stereo not given)
inactive: [2] 10.9% | [4] 17%
active: [1] -2.53% | [3] -46.9% | [5] 0.0332% | [6] -23.1% | [7] -87.2% | [8] -95.8% | [9] -51.1% | [10] -4.17%

COc1ccc(-c2ccc3ncc4c(c3c2)n(-c2ccc(N3CCNCC3)c(C(F)(F)F)c2)c(=O)n4C)cn1
active: [1] -78.6% | [2] -78.2% | [3] -95.1% | [4] -74.2% | [5] -85.5% | [6] -84.1% | [7] -92.4% | [8] -74.7% | [9] -82% | [10] -76.6%

COc1cc2c(c(OC)c1)C1c3ccccc3NC(=O)N1CC2 (stereo not given)
inactive: [1] 18% | [4] 44.7% | [5] 16.8% | [6] 22.6% | [7] 15.7% | [8] 15.6% | [9] 41.3% | [10] 49.8%
active: [2] 6.37% | [3] 7.13%

COc1ccc2c(c1)cn1c3ccc(O)cc3nc(N)c21
inactive: [1] 18.5% | [2] 21.2% | [3] 15% | [4] 26.9% | [5] 23.7% | [6] 19.9% | [7] 17.8% | [8] 32.5% | [9] 24.2% | [10] 42.6%

CCN1CCN(CCCN(C[C@H]2Cc3ccccc3CN2)[C@H]2CCCc3cccnc32)CC1
inactive: [1] 72.5% | [2] 75.2% | [3] 84.8% | [4] 84.9% | [5] 79.2% | [6] 77.3% | [7] 97.7% | [8] 106% | [9] 74.3% | [10] 108%

CC1(C)NC(=O)c2[nH]c3c(Cl)c(Cl)ccc3c2C1C#N (stereo not given)
inactive: [1] 87.9% | [2] 78.2% | [3] 75.7% | [4] 87.5% | [5] 81.7% | [6] 79.6% | [8] 73.1% | [9] 85.5% | [10] 103%
active: [7] 8.85%

COc1ccc(-c2cc3c(C)nc(N)nc3n(C3CCC(OCCO)CC3)c2=O)cn1 (stereo not given)
active: [1] 3.45% | [2] 1.24% | [3] -50.6% | [4] -7.7% | [5] -13.8% | [6] 5.19% | [7] -77.3% | [8] -52.5% | [9] -55.5% | [10] -29.4%
